In the library only some 5.3% were active in any assay of this set; here they are far more common.
Tau ThT inhib: blocks human tau fibril formation measured by thioflavin T. P10636. recombinant tau K18 P301L, heparin-induced fibrillization, ThT fluorescence. Potency, µM (series often up to 57.4 µM), for the others: top-dose activity, negative = inhibition, actives largely listed as inhibitors. 2.1% of 270,000 active. AID 1460; also: potency is read from the fitted curve at half-maximal effect; nearly all actives have a fitted effect of over 55% in size
Target sequence (P10636 561-689 P618L limits assumed): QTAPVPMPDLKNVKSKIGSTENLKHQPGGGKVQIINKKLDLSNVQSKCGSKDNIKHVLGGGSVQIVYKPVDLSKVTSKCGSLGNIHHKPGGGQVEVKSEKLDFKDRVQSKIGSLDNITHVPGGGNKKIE
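K18 P301L tau (15 uM + 0.24 uM Alexa 594-tagged), heparin 20 uM, NaOAc pH 7, 6 h 37 C; ThT 30 uM, 1 h RT, ex 450/em 510 nm.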
KDM4E inh: blocks human JMJD2E demethylase activity. 1.6% of 230,000 active. Potency, µM (top dose mostly 57.1 µM), inactives show at the top dose activity change, negative = inhibition, usual class: inhibitors. B2RXH2. JMJD2E catalytic domain, FDH-coupled NADH fluorescence (FDH is formaldehyde dehydrogenase);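 also: potency is read from the fitted curve at half-maximal effect; 0% = wells with enzyme and -100% = buffer wells without enzyme; nearly all actives have a fitted effect of over 50% in size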
Target sequence (B2RXH2 1-337 limits assumed): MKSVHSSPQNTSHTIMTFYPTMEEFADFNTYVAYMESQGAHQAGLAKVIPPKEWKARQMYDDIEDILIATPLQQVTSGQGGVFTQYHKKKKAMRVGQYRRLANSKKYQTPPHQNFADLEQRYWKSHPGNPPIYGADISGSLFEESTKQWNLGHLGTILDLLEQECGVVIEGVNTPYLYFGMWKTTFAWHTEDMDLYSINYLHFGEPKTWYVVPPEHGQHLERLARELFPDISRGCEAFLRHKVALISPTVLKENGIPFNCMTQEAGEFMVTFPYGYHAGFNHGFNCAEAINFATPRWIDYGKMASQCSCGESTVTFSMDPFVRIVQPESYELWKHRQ
Tau fluor cs: counter-screen for tau fibril formation inhibitors | AID 1463 | tau K18 P301L (four-repeat tau fragment) Alexa594 fluorescence, heparin fibrillization | 0.93% of 280,000 active | Potency, µM (series often up to 57.7 µM), inactives show top-dose activity change, negative = decrease; also: potency is read from the fitted curve at half-maximal effect; nearly all actives have a fitted effect of over 55% in size
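Human K18 P301L tau (15 uM unlabeled plus 0.24 uM Alexa 594-labeled, final) in 100 mM sodium acetate pH 7 was mixed with compound and 20 uM heparin and incubated 6 hr at 37 C.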
FBPA coupling cs: coupling enzyme interference in Giardia aldolase counter-screen; coupling enzyme system counterscreen, AmpLite Red fluorescence; activity change, negative = inhibition, % at 58.2 µM, hits read low; 0.67% of 290,000 active; AID 2472; in the data active = activity change below about -30%
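Counterscreen of the coupled detection system alone, without aldolase: glyceraldehyde-3-phosphate coupling enzymes plus AmpLite Red readout. Compounds at 57.5 uM final, 10 min RT preincubation, 20 min RT reaction, fluorescence 525/598 nm.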
Tau fibril FP: tau fibrillization inhibition (FP). 0.39% of 280,000 active. Potency, µM (highest dose often 57.7 µM), inactives show top-dose activity, negative = inhibition, most hits filed as inhibitors. P10636. K18 P301L tau heparin fibrillization, Alexa594 FP, 6 h; also: potency is read from the fitted curve at half-maximal effect; nearly all actives have a fitted effect of over 55% in size
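FP of Alexa 594-tau after heparin (20 uM) induction. Substrate: human K18 P301L, 15 uM unlabeled, 0.24 uM labeled. Buffer 100 mM sodium acetate pH 7. 6 hr, 37 C.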
Sfp PPTase inh: inhibitors of Bacillus subtilis Sfp phosphopantetheinyl transferase; Potency, µM, inactives show largest response in the series, negative = inhibition, usual class: inhibitors; Biochemical Sfp PPTase activity, qHTS; Q9F4F7; 3.5% of 310,000 active;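 also: the enzyme is Sfp with the accession as filed and its product quenches rhodamine fluorescence; potency is read from the fitted curve at half-maximal effect; 0% = enzyme reaction without inhibitor and -100% = no enzyme wells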
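Step 1, compound plus 15 nM Sfp-PPTase, 15 min, room temperature. Step 2, add rhodamine-CoA (5 uM) and BHQ-2-YbbR (12.5 uM). Step 3, read 525/598 nm fluorescence at 0 and 30 min.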
* marks the source's active call; other numbers are inactive results; ? = inconclusive; nt = not tested or not shown; ! = repeats disagree; [ ] = another dose, or the depositor's remark. Unless noted, calls follow the shape of the dose curve; as a rule, active = well fitted curve in the direction sought with a large enough effect; inconclusive = small, poorly fitted or top-dose-only effect, or another doubt; inactive = no such curve, though single readings can be large; an effect the other way counts as inactive or inconclusive. Unless noted, % is scaled to controls: 0 for no effect and ±100 for the full control effect.

SMILES | Tau ThT inhib | KDM4E inh | Tau fluor cs | FBPA coupling cs | Tau fibril FP | Sfp PPTase inh
CCc1cccc(C)c1NC(=O)C(NS(=O)(=O)c1ccc2c(c1)CCC(=O)N2)c1ccccc1 (centres undefined) | -5% | nt | -8% | nt | -4% | nt
Cc1ccc(-n2nc(-c3ccco3)cc2C(=O)O)cc1 | -11% | ? | -7% | 9 | -6% | 22µM*
COc1cc(OC)cc(C(=O)c2c(C)c(C#N)c3ccccn23)c1 | nt | nt | nt | 0 | nt | 4%
c1ccc(CNCCC(Cc2ccccc2)c2ccco2)cc1 (centres undefined) | -15% | 5% | -16% | 3 | -8% | 0%
O=[N+]([O-])c1ccc(SCCc2ccncc2)cc1 | ? | 4% | -6% | 1 | 2% | 50µM*
CCCCOCCCNC(=S)Nc1ccc(S(=O)(=O)N2CCOCC2)cc1 | -1% | ? | -20% | 5 | ? | 12%
COc1cc(CNc2ccc(N3CCOCC3)cc2)ccc1OCC(=O)NC(C)(C)C | nt | nt | nt | 1 | nt | -8%
Nc1nc(-c2ccc(Br)cc2)cs1 | ? | -8% | ? | 1 | 2% | -6%
CCOCCCNC(=O)c1c(NC(=O)c2cc(=O)c3cc(C)c(C)cc3o2)sc2c1CCC2 | ? | nt | -12% | nt | 7% | nt
CCC1(c2ccc(Cl)cc2)NC(=S)N(c2ccccc2)N1 (centres undefined) | ? | ? | -27% | 4 | -2% | 56µM*
CCOc1cccc(CNc2ccc(O)cc2)c1OCc1ccc(Cl)cc1Cl | 28µM* | ? | ? | -50* | 28µM* | 14µM*
CN(C)CCCNC(=S)NCC(c1ccc(Cl)cc1Cl)c1c[nH]c2ccccc12 (centres undefined) | nt | nt | nt | -2 | nt | 50µM*
CCN1C(=O)C(C(=O)c2ccccc2)SC1=S (centres undefined) | -19% | -11% | -4% | 5 | 1% | 20µM*
Cn1c(NNC(=O)/C=C/c2ccc3c(c2)OCO3)cc(=O)n(C)c1=O | nt | ? | 4% | -37* | 4% | -7%
CCCCCCCCCCOC(=O)Cn1c(COc2cccc(C)c2)[n+](C)c2ccccc21 | nt | nt | nt | -2 | nt | 56µM*
COCCn1c(CCC(=O)O)ccc1-c1cccs1 | -5% | ? | -6% | 0 | -9% | -10%
Clc1cccc(-c2nnc3sc(-c4ccc5c(c4)OCO5)nn23)c1 | 0% | 2% | -1% | 3 | -5% | 32µM*
CCOc1ccc2nc(N(CCN(C)C)C(=O)c3ccc4c(c3)CCCC4)sc2c1 | nt | nt | nt | nt | nt | 50µM*
NNc1nc2c(Cl)ccc(Cl)c2s1 | 11µM* | ? | 10µM*[quencher] | 1 | ? | 5%
CCOC(=O)c1nnc(-c2ccccc2)nc1Sc1ccccc1Cl | ? | 4% | ? | -3 | -1% | 79µM*
O=C(/C=C/c1ccc(/C=C/C(=O)Nc2ccc(C3=NCCN3)cc2)cc1)Nc1ccc(C2=NCCN2)cc1 | nt | nt | nt | -1 | nt | ?
Cc1ccc(/C(O)=C/C(=O)C(=O)NNC(=O)C(O)(c2ccccc2)c2ccccc2)cc1 | 5% | -3% | 4% | -3 | 5% | 2%
COc1cccc(/C=N/NC(=O)CSc2ccccc2C)c1O | ? | 28µM* | ? | 2 | 7% | 19%
Cc1cc(=O)c2c(O)c3c(O)cc(=O)c4c3c3c(cc(O)c1c23)C(C)(C)C=4O | 8.9µM* | -4% | ? | 6 | -13% | 56µM*!
COc1ccc(NC(=O)CN2C(=O)/C(=C3\SC(=S)N(C4CCS(=O)(=O)C4)C3=O)c3ccccc32)cc1 (centres undefined) | nt | -8% | ? | 1 | -1% | 14µM*
SMILES | Tau ThT inhib | KDM4E inh | Tau fluor cs | FBPA coupling cs | Tau fibril FP | Sfp PPTase inh
Cc1ccc(/C(C#N)=C\c2cn(C)c3ccccc23)cc1 | -7% | 9% | ? | -4 | 9% | -4%
CCCCNc1oc(-c2ccc(OC)cc2)nc1S(=O)(=O)c1ccccc1 | ? | -20% | -14% | 2 | -5% | 50µM*
Cc1ccccc1CNC(=O)CN1CCSc2ccccc21 | -7% | nt | -17% | nt | 11% | nt
Cc1cc(C)cc(NC(=O)C2CCCN(C(=O)c3cnn(-c4ccccc4)c3-n3cccc3)C2)c1 (centres undefined) | ? | nt | -18% | nt | -3% | nt
COc1ccccc1CNC(=O)c1c(O)nc2c(C)cccn2c1=O | 1% | nt | -7% | nt | -3% | nt
Cc1ccnc(Nc2nc(-c3ccc(O)cc3)cs2)c1 | nt | nt | nt | 1 | nt | 4%
CCOc1ccc(C(=O)CN2CCN(S(=O)(=O)c3ccc(F)cc3)CC2)cc1 | -16% | -7% | -5% | -1 | -3% | -10%
O=c1[nH]c2ccc(Cl)cc2c(-c2ccccc2)c1SC(=S)N1CCCCC1 | -17% | -4% | -27% | -2 | -1% | 14µM*
CN(C)c1ccc(N=C/C=C2/N(C)c3ccccc3C2(C)C)cc1 | 3.2µM* | ? | ? | -1 | ? | -27%
CCNc1ncc2nc(CCc3ccccc3)c(=O)n(CCC#N)c2n1 | nt | nt | nt | 1 | nt | 31%
N#Cc1c(Nc2ccc(Cl)cc2)s[nH]c1=O | nt | -12% | -20% | 8 | 20µM* | 50µM*
Cc1cc(C)c2c(N)c(C(=O)N3CCCCCC3)sc2n1 | -8% | ? | -7% | 0 | 5% | 35µM*
COc1ccc(C2=C(C)C(=O)N(Cc3ccc(C(=O)NCc4cccc(C)c4)cc3)S2(=O)=O)cc1 | -4% | nt | -19% | nt | -4% | nt
CCOc1cc(C(=S)N2CCOCC2)cc(Br)c1OS(=O)(=O)c1ccccc1 | nt | nt | nt | -3 | nt | 79µM*
CCOC(=O)c1cc(-c2ccc(/C=C3/C(=O)N(c4ccc(C(=O)O)cc4)N=C3C)o2)ccc1Cl | nt | nt | nt | 1 | nt | -4%
O=[N+]([O-])c1cccc(/C=C/c2ccc3cccc(O)c3n2)c1 | nt | nt | nt | 1 | nt | 8%
O=C(O)C1=CC(=C(c2ccc(O)c(C(=O)O)c2)c2ccc(O)c(C(=O)O)c2)C=CC1=O | 32µM* | ? | ? | 4 | ? | -2%
C/C=C/C=C/C(=O)Nc1nccs1 | -16% | -1% | -11% | -4 | 0% | 35µM*
CCOc1ccc2[nH]c3c(N4CCc5ccccc5C4)ncnc3c2c1 | ? | ? | 14µM*[quencher] | -2 | ? | -2%
O=C(NCCSc1c(-c2ccc(Br)cc2)[nH]c2ccccc12)c1ccc(S(=O)(=O)N2CCOCC2)cc1 | -4% | nt | 4.5µM*[quencher] | nt | -14% | nt
